“And” between values parts separate entries of the source, which are not always exact repeats. Equal entries are not always repeated. Compounds without any hit were thinned out: in the full panel of roughly 83,000, 20% have a hit.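 Method: cells in 96-well plates; compound added at one concentration; 48 h incubation; percent growth measured; values under 10 scored active.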 The source made the active and inactive calls.

In this test the test system is HL-60(TB) leukemia. Nature of the test: NCI-60 one-dose screen, 48 h (100 = growth as untreated, 0 = no growth, -100 = all killed). The note with it: 10 µM unless noted.
On to `O=C(Nc1ccc(Cl)cc1)Nc1ccc(Cl)c(Cl)c1`, for which the growth was -23.6% (active).

On to `COc1ccc2c(c1)C(=O)c1c-2c(OCCN2CCCCC2)nc2ccc(OC)cc12`, for which the growth was 17.1% (inactive).

Take `CCc1cccc2c3c(sc12)C(c1ccc(F)cc1)C(C#N)=C(N)O3` (stereo not given): the growth was 1.86% (active).

Turning to `Oc1cccc(-c2nc3sccn3c2-c2ccncn2)c1`, the growth is 99.2% (inactive).

As to `COc1ccc(Cn2c(NCCCN(C)C)nc(=O)n(Cc3ccc(F)cc3)c2=O)cc1`, the growth is 95.7% (inactive).

Take `COc1cc2c3c(n([C@@H]4CCOC4)c(=O)c2cc1OC)-c1cc2c(cc1C3=O)OCO2`: the growth is 26.3% (inactive).

As for `COc1cc(NC(C)CCCNC(C)C)c2ncccc2c1OC` (stereo not given), the growth is 10.6% (inactive).

As to `Cc1c(O)c(N=Nc2ccc(C(=O)O)c(O)c2)c2ccccc2c1O`, the growth is 77.4% (inactive).

With `COc1cccc(C2C(C#N)=C(N)Oc3cc(N)ccc32)c1` (stereo not given), the growth is -19% (active).

As for `C/C(=N/NC(=O)Cn1c2ccccc2c2ccncc21)c1cccs1`, the growth is 83.5% (inactive).

As for `Cc1cc(C(=O)O)c(C)cc1C(=O)O`, the growth is 113% (inactive).

`CN1CNC(=O)NC1`: the growth is 85.5% (inactive) and 102% (inactive).

As to `CC(C)(O)C#CC#CC(C)(C)O`, the growth was 104% (inactive).

Consider `O=c1c2sc3ccccc3c2nnn1-c1ccc(F)c(Cl)c1`, for which the growth was 73.7% (inactive).

Regarding `CC(=O)c1ccc2c(c1)N(CCCN1CCN(CCO)CC1)c1ccccc1S2`, the growth was 73.9% (inactive) and 2.94% (active).

`CC(C)=NNc1ccccn1`: the growth is 34.6% (inactive).

Turning to `NCc1c(O)ccc2ccccc12`, the growth was 102% (inactive).

Regarding `CCOc1cccc(Nc2nc(N)nc3[nH]c4ccc(O)cc4c23)c1`, the growth was 53% (inactive).

`C=CCn1cc(-c2nc3ccccc3s2)c2cc(-c3ccc4c5c(cccc35)C(=O)N(N)C4=O)ccc21`: the growth is 103% (inactive).

Consider `COc1ccc2c(c1)CC[C@H](O)/C2=C/c1cc(OC)c(OC)c(OC)c1`, for which the growth was -20.2% (active).

As for `O=C(Nc1ccc(-n2ccc3c(NC(=O)c4ccccc4)ncnc32)cc1)Nc1cccc(Cl)c1Cl`, the growth is 62.9% (inactive).

Regarding `N#C/C(=C\c1ccc[nH]1)c1cc2ccccc2[nH]1`, the growth was 64.8% (inactive).

In the case of `NNC(=O)Nc1ccccc1`, the growth was 102% (inactive).

Take `O=c1c2c(c3ccccc3n1-c1ccccc1)NC(=S)NC2c1ccccc1` (stereo not given): the growth was 44.3% (inactive).

As to `Cn1cc(C(=O)c2nc(-c3c[nH]c4ccccc34)no2)c2ccccc21`, the growth is 58.5% (inactive).

For `N=C(N)c1ccc(-c2ccc(-c3ccco3)o2)cc1`, the growth is 16.6% (inactive).

In the case of `Cc1ccc(S(=O)(=O)N2C/C(=C\c3cc(F)cc(F)c3)C(=O)/C(=C/c3cc(F)cc(F)c3)C2)cc1`, the growth is 10.9% (inactive).

Regarding `CCOc1ccc2c(S(=O)(=O)O)cccc2c1[N+](=O)[O-]`, the growth was 113% (inactive) and 95.7% (inactive).

With `CC(C)(C)c1ccc(S(=O)(=O)N[C@H]2CC[C@H]3[C@@H]4CCc5cc(OS(=O)(=O)O)ccc5[C@H]4CC[C@]23C)cc1`, the growth is 19.6% (inactive).

Consider `CC(C)CCNC(=O)Cn1cccc(NC(=O)OCc2ccccc2)c1=O`, for which the growth is 103% (inactive).

For `Nc1ccccc1SC(CC(=O)c1ccccc1)c1cccc([N+](=O)[O-])c1` (stereo not given), the growth was 96.8% (inactive) and 88.5% (inactive).

Consider `O=C(Nc1ccc(F)cc1F)c1cc(Br)ccc1O`, for which the growth was -36.2% (active).

Take `CC(C)N=c1cc2n(-c3ccc(Cl)cc3)c3ccccc3nc-2cc1Nc1ccc(Cl)cc1`: the growth is -6.14% (active) and -2.06% (active) and -36.3% (active).

Consider `C=C1C(=O)O[C@H]2[C@H]1CC/C(COC(=O)C(=O)c1cn(C)c3ccc(Cl)cc13)=C\CC[C@@]1(C)O[C@@H]21`, for which the growth was -35.1% (active).

In the case of `COc1cc(-c2nn(-c3ccc(NC(=O)NCCCNC(=O)c4ccccc4)cc3)cc2-c2ccncc2)ccc1Cl`, the growth was -0.104% (active).

Turning to `c1nc(SC2=NCCN2)c2[nH]cnc2n1`, the growth is 22.6% (inactive).

For the molecule `O=C1Nc2ccc(I)cc2C1=O`, the growth is 111% (inactive).

As to `Cc1ccc2nc(SCC(=O)Nc3ccc(-c4nc5ccccc5s4)c(Cl)c3)[nH]c2c1`, the growth is 111% (inactive).

As for `COC(=O)/C=C1\S/C(=N\NS(=O)(=O)c2ccc(C)cc2)N(c2ccccc2)C1=O`, the growth was 105% (inactive).

On to `C=C(C)[C@@H]1CC[C@]2(C(=O)OCCCC[P+](c3ccccc3)(c3ccccc3)c3ccccc3)CC[C@]3(C)[C@H](CC[C@@H]4[C@@]5(C)CC[C@H](OC(=O)C(Cl)Cl)C(C)(C)[C@@H]5CC[C@]43C)[C@@H]12`, for which the growth is -49.9% (active).

The values are drawn from PubChem BioAssay (NCI).
